{"source": "the supplement of paper PMC10338343", "note": "± gives the standard deviation. The full ranking holds about 3,700 sequences; the median of “pre-steady-state target cleavage rate” is about 0.02, and the highest 2% start at about 0.23. The full list was thinned out, with the highest values kept by preference.", "data": [{"system": "MILI (PIWIL2) piRISC loaded with Kctd7 piRNA (26 nt)", "assay": "pre-steady-state target cleavage rate (min^-1); MIWI and MILI are mouse PIWI proteins and EfPiwi is from a freshwater sponge; tags in brackets are library labels; higher = faster piRNA-guided slicing of the target", "conditions": "guide: Kctd7 piRNA 5'p-UGUUAAUCUCUCAGAGAAGGUGACAG; auxiliary factor: 500 nM mouse GTSF1", "method": "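Cleave-'n-Seq: a library of target RNAs (target site embedded in constant flanks, ACAGCATTCCGCGTTAGTGATATCCG... 5' flank; DNA-blocked outside the site) at 0.1 nM was incubated with 1 nM active mouse MILI or MIWI piRISC (synthetic 5'-monophosphorylated piRNA guide) with or without 500 nM mouse GTSF1 at 33 °C for 1 min to 16 h. Uncleaved targets were sequenced and normalised to non-target controls, and the pooled three trials were fitted to a burst-and-steady-state model to give the pre-steady-state cleavage rate (min^-1; k3 is constrained to at most 1e-4). Sequence is the target site only; target names encode pairing extent (gX:gY) and contiguous / 1-mismatch / 2-mismatch / bulge geometry. Fits with R² ≤ 0 are excluded.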", "values": [{"sequence": "UAGUGUGUCACCUUCUGUGUGAGAUUAACA", "pre-steady-state target cleavage rate": "0.0302 ± 0.004"}, {"sequence": "UAGUGUGUCACCUUCUCUGAGAGUAAAACA", "pre-steady-state target cleavage rate": "0.194 ± 0.057"}, {"sequence": "UAGUGAGUCACCUUCUCUGAGAGAUUAAACA", "pre-steady-state target cleavage rate": "0.33 ± 0.049"}, {"sequence": "UAGUGUGUCACCUUCUCUGAGAGAUGUAACA", "pre-steady-state target cleavage rate": "0.159 ± 0.029"}, {"sequence": "UAGUGAGUCACCUUCUCUGAGAGACUUAACA", "pre-steady-state target cleavage rate": "0.137 ± 0.032"}, {"sequence": "UAGUGAGAUCACCUUCUCUGAGAGAUUAACA", "pre-steady-state target cleavage rate": "0.178 ± 0.015"}, {"sequence": "UAGUGAGUCACCUUCUCUGAGAGAUAUACA", "pre-steady-state target cleavage rate": "0.0915 ± 0.025"}, {"sequence": "UAGUGAGUCACCUUCUCUGAGAGAUUAAUCA", "pre-steady-state target cleavage rate": "0.292 ± 0.053"}, {"sequence": "UAGUCUGUCACCUCUCUCUGAGAGAUUAACA", "pre-steady-state target cleavage rate": "0.164 ± 0.015"}, {"sequence": "UAGUCUGUCACCAUCUCUGAGAGAUUUACA", "pre-steady-state target cleavage rate": "0.124 ± 0.018"}, {"sequence": "UAGUGACACACCUUCUCUGAGAGAUUACA", "pre-steady-state target cleavage rate": "0.0753 ± 0.023"}, {"sequence": "UAGUCUGUCACCUUCUCUGAGAGGAUUAACA", "pre-steady-state target cleavage rate": "0.174 ± 0.019"}, {"sequence": "UAGUGUGUCACCUUCUCUGAGAGAUAACA", "pre-steady-state target cleavage rate": "0.0605 ± 0.02"}, {"sequence": "UAGUGAGUCACCUUCUCUGAGAGAGUUAACA", "pre-steady-state target cleavage rate": "0.257 ± 0.044"}, {"sequence": "UAGUCUGUCACCUUCUCUGAGAGAUAAACA", "pre-steady-state target cleavage rate": "0.132 ± 0.022"}, {"sequence": "UAGUGAGUCAGCUUCUCUGAGAGAUUAACA", "pre-steady-state target cleavage rate": "0.158 ± 0.013"}, {"sequence": "UAGUGUGUCACCUACUCUGAGAGAUUAUGA", "pre-steady-state target cleavage rate": "0.0343 ± 0.015"}, {"sequence": "UAGUGAGUCACCUUCUCUGAGAGAUUAAUA", "pre-steady-state target cleavage rate": "0.217 ± 0.03"}, {"sequence": "UAGUCUGUCACCUUCUUCUGAGAGAUUAACA", "pre-steady-state target cleavage rate": "0.0864 ± 0.021"}, {"sequence": "UAGUGUGUCACCUUCUCUCUGAGAUUAACA", "pre-steady-state target cleavage rate": "0.0138 ± 0.004"}, {"sequence": "UAGUGAGUGACCUUCUCUGAGACAUUAACA", "pre-steady-state target cleavage rate": "0.0267 ± 0.0076"}, {"sequence": "UAGUGUGUCACCAACUCUGAGAGAUUUUGA", "pre-steady-state target cleavage rate": "0.00551 ± 0.0041"}, {"sequence": "UAGUGAGUCACCUUCUCUGAGAGAUUUUCA", "pre-steady-state target cleavage rate": "0.145 ± 0.044"}, {"sequence": "UAGUGACUCACCUUCUCUGAGGGAUUAACA", "pre-steady-state target cleavage rate": "0.0864 ± 0.011"}, {"sequence": "UAGUGACUCUCCUUCUGUGAGAGAUUAACA", "pre-steady-state target cleavage rate": "0.0558 ± 0.01"}, {"sequence": "UAGUGACACACCUUCUCUGAGAGAAAUACA", "pre-steady-state target cleavage rate": "0.0296 ± 0.013"}, {"sequence": "UAGUCUGUCACCUUCUGUGAGAGUUUAACA", "pre-steady-state target cleavage rate": "0.0702 ± 0.016"}, {"sequence": "UAGUGACAGACCUCUCUCUGAGAGAUUAACA", "pre-steady-state target cleavage rate": "0.0375 ± 0.0076"}, {"sequence": "UAGUCUCUCACCUUCUCUGAGUGAUUAACA", "pre-steady-state target cleavage rate": "0.00476 ± 0.0037"}, {"sequence": "UAGUCUGUCAGCUUCACUGAGAGAUUAACA", "pre-steady-state target cleavage rate": "0.0681 ± 0.0072"}, {"sequence": "UAGUCUGUCACCUUCUUUGAGAGAUUAACA", "pre-steady-state target cleavage rate": "0.259 ± 0.019"}, {"sequence": "UAGUGUGUCACCUUUUCUGAGAGAUUAACA", "pre-steady-state target cleavage rate": "0.249 ± 0.02"}, {"sequence": "UAGUGACCCACCUUCUCUGAGAGAUUAACA", "pre-steady-state target cleavage rate": "0.286 ± 0.039"}, {"sequence": "UAGUGUGUCACCUUCUCUGAGAGAUUGAACA", "pre-steady-state target cleavage rate": "0.0931 ± 0.017"}, {"sequence": "UAGUCUGUCACCCUCUCUGAGAGAUUAACA", "pre-steady-state target cleavage rate": "0.238 ± 0.018"}, {"sequence": "UAGUGAGUCACCUUCUGAGAGAGAUUAACA", "pre-steady-state target cleavage rate": "0.074 ± 0.011"}, {"sequence": "UAGUGAGUCACCUUCUCUGAGAGUUUUACA", "pre-steady-state target cleavage rate": "0.257 ± 0.078"}, {"sequence": "UAGUGUGUCACCUUCUCUGAGAGAUUAAUA", "pre-steady-state target cleavage rate": "0.236 ± 0.037"}, {"sequence": "UAGUGAGUCACCUUCUCUGAGAGAUUAAA", "pre-steady-state target cleavage rate": "0.202 ± 0.045"}, {"sequence": "UAGUGACAGUCCUUCUAUGAGAGAUUAACA", "pre-steady-state target cleavage rate": "0.0377 ± 0.013"}, {"sequence": "UAGUGUGUCACCUACACUGAGAGAUUAACA", "pre-steady-state target cleavage rate": "0.15 ± 0.011"}, {"sequence": "UAGUGACUCACCUUCUGUGACAGAUUAACA", "pre-steady-state target cleavage rate": "0.0678 ± 0.011"}, {"sequence": "UAGUGUGUCACCUUCUGUGAGAGUUUAACA", "pre-steady-state target cleavage rate": "0.0964 ± 0.027"}, {"sequence": "UAGUGAGUCACCUUCUCUGAGAGAUUACACA", "pre-steady-state target cleavage rate": "0.187 ± 0.038"}, {"sequence": "UAGUCAUGUCACCUUCUCUGAGAGAUUAACA", "pre-steady-state target cleavage rate": "0.238 ± 0.023"}, {"sequence": "UAGUGACAGACGUACUCUGAGAGAUUAACA", "pre-steady-state target cleavage rate": "0.014 ± 0.0034"}, {"sequence": "UAGUGACACACCUUCUCUGAGAGAUCAACA", "pre-steady-state target cleavage rate": "0.0804 ± 0.024"}, {"sequence": "UAGUGACUCACCUUCUCUGAGAGUUUUACA", "pre-steady-state target cleavage rate": "0.0214 ± 0.01"}, {"sequence": "UAGUGAGUCCCCUUCUCUGAGAGAUUAACA", "pre-steady-state target cleavage rate": "0.214 ± 0.021"}, {"sequence": "UAGUGAGUCACCUUCUCUGAGAGUAAAACA", "pre-steady-state target cleavage rate": "0.14 ± 0.045"}, {"sequence": "UAGUCUGUCACCUUCUCUCUGAGAUUAACA", "pre-steady-state target cleavage rate": "0.00967 ± 0.0028"}, {"sequence": "UAGUGUGUGACCUUGUCUGAGAGAUUAACA", "pre-steady-state target cleavage rate": "0.0744 ± 0.014"}, {"sequence": "UAGUCUCUCACCUUGUCUGAGAGAUUAACA", "pre-steady-state target cleavage rate": "0.0068 ± 0.0039"}, {"sequence": "UAGUCUGUCACCUUCUCUGAGAGAUUAAA", "pre-steady-state target cleavage rate": "0.13 ± 0.026"}, {"sequence": "UAGUCUGUCACCUUCUCUGAGAGAUUAAAA", "pre-steady-state target cleavage rate": "0.12 ± 0.031"}, {"sequence": "UAGUGUGUCACCUUCUCGAGAGAUUAACA", "pre-steady-state target cleavage rate": "0.0644 ± 0.013"}, {"sequence": "UAGUGACACCACCUUCUCUGAGAGAUUAACA", "pre-steady-state target cleavage rate": "0.184 ± 0.017"}, {"sequence": "UAGUGACAGUCCUUCUCUGAGAGAUUAACCA", "pre-steady-state target cleavage rate": "0.0785 ± 0.0063"}, {"sequence": "UAGUCUGUCACCUUCAUCUGAGAGAUUAACA", "pre-steady-state target cleavage rate": "0.204 ± 0.052"}, {"sequence": "UAGUGACUCACCUUCUCUGAGAGAUUAAACA", "pre-steady-state target cleavage rate": "0.251 ± 0.035"}, {"sequence": "UAGUCUGUCACCUUCUCUGAGAGACUUAACA", "pre-steady-state target cleavage rate": "0.145 ± 0.024"}, {"sequence": "UAGUGACAGACCUUCUCUGAGAGGUUAACA", "pre-steady-state target cleavage rate": "0.221 ± 0.058"}, {"sequence": "UAGUCUGUCACCUGCUCUGAGAGAUUAACA", "pre-steady-state target cleavage rate": "0.175 ± 0.011"}, {"sequence": "UAGUGACAGUCCUUCUCAGAGAGAUUUACA", "pre-steady-state target cleavage rate": "0.0138 ± 0.0054"}, {"sequence": "UAGUGUGUCACCUUCUCUGAGAGAUUAACC [g2:g25:cont:t1C]", "pre-steady-state target cleavage rate": "0.202 ± 0.014"}, {"sequence": "UAGUGACACACCUUCUCUGAGACAUUAACA", "pre-steady-state target cleavage rate": "0.0514 ± 0.0091"}, {"sequence": "UAGUGACAGUCCUUCUCUGUGAGAUUAACA", "pre-steady-state target cleavage rate": "0.033 ± 0.0057"}, {"sequence": "UAGUGACUCACCUUCUCUGAGAGAGUUAACA", "pre-steady-state target cleavage rate": "0.118 ± 0.017"}, {"sequence": "UAGUGUGUCACCUUCUCUGAGAGAUUAACG [g2:g25:cont:t1G]", "pre-steady-state target cleavage rate": "0.267 ± 0.02"}, {"sequence": "UAGUGAGUCACCUUCUCUGAGAGCUUAACA", "pre-steady-state target cleavage rate": "0.155 ± 0.026"}, {"sequence": "UAGUGUGUCACCUUCUCUGAGAGAUUAAGA", "pre-steady-state target cleavage rate": "0.145 ± 0.036"}]}]}
